Laboratory results as given in PubChem BioAssay (NCATS).
Records with an inconclusive call do not appear. Values without a mark were called inactive. Calls come from the whole dose curve; as a rule, active = well fitted inhibition curve with a large enough effect; inconclusive = small, poorly fitted or top-dose-only effect; inactive = flat fitted curve, though single readings scatter.

The compounds below were run against Calcium and integrin-binding protein 1 (Homo sapiens) (UniProt Q99828) (assay: Primary qHTS for Identification of Calcium Integrin Binding Protein 1 (CIB1) Competitor (AID 1508620;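 note: GST tagged CIB1 binding a fluorescein labelled alphaIIb integrin peptide tracer; top concentration of the series differs between compounds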)). Settings: CIB1-GST / FITC-alphaIIb peptide fluorescence polarization; series mostly up to 114 µM; activity change, negative = inhibition: at the top concentration.
Sequence of Calcium and integrin-binding protein 1 (Homo sapiens) (Q99828 whole entry, looked up): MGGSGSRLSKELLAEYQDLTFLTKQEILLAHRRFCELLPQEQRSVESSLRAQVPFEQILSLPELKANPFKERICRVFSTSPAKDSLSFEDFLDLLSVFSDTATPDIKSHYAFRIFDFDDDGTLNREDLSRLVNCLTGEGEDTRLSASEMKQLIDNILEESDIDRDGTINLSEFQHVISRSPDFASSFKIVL
Summary of the method: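 Fluorescence polarization competition: CIB1-GST (1 uM final) preincubated with compound 15 min at room temperature, then FITC-labeled alphaIIb peptide (100 nM final) added for another 15 min. Polarization read at Ex 480/Em 540.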
% is set by controls: 0 for no effect and ±100 for the full control effect.

Row | SMILES | activity change, negative = inhibition
1 | CC1(C)CC[C@]23CO[C@@]4(CCC5[C@@]6(C)CC[C@H](O[C@@H]7OC[C@H](O[C@@H]8O[C@H](CO)[C@@H](O)[C@H](O)[C@H]8O)[C@H](O)[C@H]7O[C@@H]7O[C@H](CO)[C@@H](O[C@@H]8O[C@H](CO)[C@@H](O)[C@H](O)[C@H]8O)[C@H](O)[C@H]7O)[C@@](C)(CO)C6CC[C@@]5(C)[C@]4(C)C[C@H]2OC2OCC(O)C(O)C2O)C3C1 (some centres not stated) | -6.44% [at 12.4 µM]
2 | Cc1ccccc1C#Cc1ccc(CCC(=O)O)cc1 | -4.67%
3 | C/C=C1\[C@H](O[C@@H]2O[C@H](CO)[C@@H](O)[C@H](O)[C@H]2O)OC=C(C(=O)OC)[C@H]1CC(=O)O | 1.4% [at 57.7 µM]
4 | O=C(O)c1ccc(OC2OC(CO)C(O)C(O)C2O)cc1 (configuration not stated) | -5.28%
5 | COc1cc2nc(N3CCCC3)nc(NCCCCCN3CCCC3)c2cc1OC | 14.9%
6 | CC1CC[C@]2(C(=O)O)CC[C@]3(C(=O)O)C(=CCC4[C@@]5(C)CC[C@H](O[C@@H]6O[C@H](CO)[C@@H](O)[C@H](O)[C@H]6O)C(C)(C)C5CC[C@]43C)C2C1C (some centres not stated) | 0.492% [at 30.2 µM]
7 | CNC(=O)c1ccccc1Nc1nc(Nc2ccc3c(c2OC)CCCC(N2CCN(CCO)CC2)C3)ncc1Cl (configuration not stated) | -1.71%
8 | O=C(O)CCCCCC[C@H]1C(=O)NC(=O)N1CC[C@@H](O)C1CCCCC1 | 3.99%
9 | C=C(C(=O)O)C1CCC2(C)CCC(O)C(=C)C2C1 (configuration not stated) | -1.91%
10 | CCCOc1ccc(-c2nc(OC)c3ccccc3n2)cc1 | 3.62%
11 | COC(=O)C[C@H]1C(C)(C)[C@H](OC(=O)C(C)C)[C@@]2(O)C(=O)[C@]1(C)C1CC[C@]3(C)C(CC(=O)O[C@H]3c3ccoc3)[C@]13O[C@@H]32 (some centres not stated) | 2.94% [at 30.2 µM]
12 | C=C1C(=O)OC2C1CCC(=C)C1CC(OC(C)=O)C(=C)C12 (configuration not stated) | -6.76%
13 | CC(=O)O[C@H]1CC[C@@]2(C)C(CC[C@@H](C)[C@]23Cc2c(O)cc4c(c2O3)CN([C@@H](CCC(=O)O)C(=O)O)C4=O)C1(C)C (some centres not stated) | 1.44% [at 57.7 µM]
14 | CC12CCC(=O)C=C1C(O)CC1C2C(O)CC2(C)C1CC[C@]2(O)C(=O)CO (some centres not stated) | 4.73% [at 30.2 µM]
15 | Cc1ccc(C(=O)N(CCCN)C(c2nc3cc(Cl)ccc3c(=O)n2Cc2ccccc2)C(C)C)cc1 (configuration not stated) | -5.05%
16 | C=CC(C)(C)c1[nH]c2cc3c(cc2c1CC1NC(=O)C2CCCN2C1=O)C=CC(C)(C)O3 (configuration not stated) | 2.79% [at 57.7 µM]

Row | SMILES | activity change, negative = inhibition
17 | COc1cc(/C=C/CO)cc(OC)c1O[C@@H]1O[C@H](CO[C@@H]2O[C@H](CO)[C@@H](O)[C@H](O)[C@H]2O)[C@@H](O)[C@H](O)[C@H]1O | 2.81% [at 57.7 µM]
18 | O=C(O)CC1CCC(c2ccc(-c3ccc4nc(C(=O)NCc5ccc(OC(F)(F)F)cc5)cn4c3)cc2)CC1 (configuration not stated) | -13%
19 | COC(=O)C12CCC(C)C(C)C1C1=CCC3C4(C)CCC(OC(C)=O)C(C)(C)C4CCC3(C)C1(C)CC2 (configuration not stated) | 2% [at 57.7 µM]
20 | CC1(C)C2CC=C(COC3OC(COC4OCC(O)(CO)C4O)C(O)C(O)C3O)C1C2 (configuration not stated) | 4.6% [at 57.7 µM]
21 | COC(=O)C1=CO[C@@H](O[C@@H]2O[C@H](CO)[C@@H](O)[C@H](O)[C@H]2O)[C@@H]2C(CO)=CC[C@]12O | -2.63% [at 57.7 µM]
22 | O=C1Nc2ccccc2C(O)(c2ccccc2)C1O (configuration not stated) | 1.23%
23 | CC(C)c1cccc2c(-c3ccccc3)cc(-c3ccc(-c4ccc(C(=O)O)cc4)[nH]3)nc12 | 3.96%
24 | CC(C)(C)CCN1C[C@@H]2C(CNC(=O)c3cc(Cl)cc(Cl)c3)[C@@H]2C1 (some centres not stated) | 0.0696%
25 | CC1(C)CC(=O)C2=C(C1)NC(=S)NC2c1cccc(O)c1 (configuration not stated) | -1.21%
26 | C=C1CC[C@@H]2[C@@](C)(CO[C@@H]3O[C@H](CO)C(O)[C@H](O)C3O)[C@H](O)CC[C@@]2(C)[C@@H]1CC/C(C)=C/CO (some centres not stated) | 1.11% [at 30.2 µM]
27 | [N-]=[N+]=N[C@]1(CO)O[C@@H](n2ccc(=O)[nH]c2=O)[C@@H](O)[C@@H]1O | 4.17%
28 | CC1=C(CCC(C)CC(=O)O)[C@@]2(C)CCCC(C)(C)C2CC1=O (some centres not stated) | -3.07% [at 57.7 µM]
29 | CCC[C@@H]1O[C@@H]2C[C@H]3[C@@H]4CCC5=CC(=O)C=C[C@]5(C)[C@H]4[C@@H](O)C[C@]3(C)[C@]2(C(=O)CO)O1 | -2.11%
30 | C[C@@H]1O[C@@H](O[C@H]2[C@H](O[C@H]3[C@H](O[C@H]4CC[C@@]5(C)C(CC[C@]6(C)C5CC=C5[C@@H]7CC(C)(C)CC[C@]7(C(=O)O[C@@H]7O[C@H](CO)[C@@H](O[C@@H]8O[C@@H](C)[C@H](O)[C@@H](O)[C@H]8O)[C@H](O)[C@H]7O)CC[C@]56C)C4(C)C)OC[C@H](O)[C@@H]3O)O[C@H](CO)[C@@H](O)[C@@H]2O)[C@H](O)[C@H](O)[C@H]1O (some centres not stated) | -0.624% [at 12.4 µM]
31 | C=C(C)C(=O)O[C@H]1CC2=CC(C/C(C)=C\[C@H]3OC(=O)C(=C)[C@H]13)OC2=O (some centres not stated) | -16.2% [at 57.7 µM]
32 | CC(O)CO[C@@H]1O[C@H](CO)[C@@H](O)[C@H](O)[C@H]1O (some centres not stated) | 0.728%
